Arbovirus inh: blocks arbovirus infection. arbovirus infection cell-based antiviral screen. inhibition, % at 10 µM. actives 0.37% (n = 200,000). AID 1251; in the data active = inhibition above about 30%
CHOP inh: CHOP inhibition in unfolded protein response. CHO-K1 CHOP-promoter luciferase, tunicamycin-induced, 15-18 h. inhibition, % at 10 µM. actives 3.8% (n = 220,000). AID 2732;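 active = compounds that reduced the stress-induced luciferase reporter signal by more than about 70% of percent inhibition, limit read from the data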;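 also: 0% = tunicamycin plus vehicle and 100% = wells without tunicamycin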
WT yeast gro inh: growth inhibition of WT yeast, mitochondrial fusion screen; mitochondrial fusion phenotypic screen, WT strain; inhibition, % at 10 µM; actives 2.1% (n = 190,000); AID 1362; in the data active = inhibition above about 58%; tested in S. cerevisiae
L major viab: inhibitors of Leishmania major promastigote growth. Leishmania major promastigotes, resazurin fluorescence viability. inhibition, % at 10 µM. actives 9% (n = 200,000); in the data active = inhibition above about 50%;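 also: promastigotes grown with compound for 44 hours at 28 °C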
Starred values were filed as active, the others as inactive. Rows were chosen to be rich in hits. Some 12% of all compounds tested hit in one or more screens of this group.

Results for Cc1ccc(C2Nc3cccc4cccc(c34)N2)s1 ?
Arbovirus inh: 0.1; CHOP inh: -30.1; WT yeast gro inh: -4.0; L major viab: -0.4

How did CN(c1ccccc1)S(=O)(=O)c1ccc(Cl)c(C(=O)Nc2nn[nH]n2)c1 do in these assays?
Arbovirus inh: 7.8; CHOP inh: -6.9; WT yeast gro inh: 0.5; L major viab: -0.9

What do the screens show for `COC(=O)[C@@H]1C[C@@]2(O)[C@@H](O)[C@@H](O)[C@@H](O)C[C@H]2N1Cc1ccc(Cl)cc1`?
CHOP inh: -7.9

Results for O=C(NC(=S)N1CCCCC1)c1csc([N+](=O)[O-])c1 ?
CHOP inh: -6.1

What do the screens show for `CCCCC1(C)Nc2ccccc2-c2nc3ccccc3n21` (stereo not drawn)?
Arbovirus inh: -1.9; CHOP inh: -4.5; WT yeast gro inh: 15.6; L major viab: 73.8*

What do the screens show for `O=C(N/N=C/c1ccco1)c1cccc([N+](=O)[O-])c1`?
Arbovirus inh: -2.8; CHOP inh: -2.0; WT yeast gro inh: -17.6; L major viab: -10.4

Results for Cc1ccc(S(=O)(=O)/N=C2\SC(CC(=O)Nc3ccc(F)cc3)C(=O)N2c2ccccc2)cc1 (stereo not drawn) ?
Arbovirus inh: 0.3; CHOP inh: 29.4; WT yeast gro inh: -0.4; L major viab: 63.4*

How did CCSc1nnc(-c2ccc(C)cc2)c2ccccc12 do in these assays?
Arbovirus inh: 10.2; CHOP inh: 45.6; WT yeast gro inh: 7.7; L major viab: 14.5

What do the screens show for `CC(=O)SC1CC2=CC(=O)CC[C@]2(C)C2CC[C@@]3(C)C(CC[C@@]34CCC(=O)O4)C12` (stereo partly drawn)?
CHOP inh: 2.5

How did Cn1c(SCC(=O)Nc2cccc(F)c2)nnc1-c1cc2ccccc2o1 do in these assays?
Arbovirus inh: -3.6; CHOP inh: 73.8*; WT yeast gro inh: -9.0; L major viab: -5.2

How did COc1cc(CNC(C)c2ccccc2)c(Br)cc1OCC(N)=O (stereo not drawn) do in these assays?
Arbovirus inh: -2.7; CHOP inh: 39.2; WT yeast gro inh: 1.6; L major viab: 5.8

How did Cc1ccc(CN(Cc2cccnc2)C(=O)CN2C(=O)COc3ccccc32)o1 do in these assays?
Arbovirus inh: -0.7; CHOP inh: -16.3; WT yeast gro inh: -10.2; L major viab: 72.5*

How did CCc1cccc(C)c1NC(=S)NCCc1c(C)[nH]c2ccc(C)cc12 do in these assays?
Arbovirus inh: -34.6; CHOP inh: 29.3; WT yeast gro inh: 61.7*; L major viab: 45.3

What do the screens show for `Cc1cc(Cl)ccc1NC(=O)CSc1nnc(Cc2cccs2)n1Cc1ccco1`?
Arbovirus inh: -7.5; CHOP inh: 23.4; WT yeast gro inh: 8.8; L major viab: 86.5*

How did CC12C(=O)N(Cc3ccco3)C(=O)C1C1c3ccccc3C2c2ccccc21 (stereo not drawn) do in these assays?
Arbovirus inh: 2.2; CHOP inh: 21.4; WT yeast gro inh: 8.1; L major viab: -2.0

How did Cc1cc(N=Cc2c(O)ccc3cc(Br)ccc23)no1 do in these assays?
Arbovirus inh: 55.2*; CHOP inh: -13.2; WT yeast gro inh: 0.4; L major viab: -4.8

How did O=C(NC1CCCCC1)c1cc([N+](=O)[O-])[nH]n1 do in these assays?
Arbovirus inh: -4.2; CHOP inh: -9.6; WT yeast gro inh: -2.0; L major viab: 31.9

How did O=C(O)/C=C\C(=O)NC1CCCCC1 do in these assays?
Arbovirus inh: 1.8; CHOP inh: -10.0; WT yeast gro inh: -2.9; L major viab: -7.3

How did COc1ccc(CC(=O)Nc2cccc(-c3ccc4nnc(C)n4n3)c2)cc1OC do in these assays?
Arbovirus inh: -9.3; CHOP inh: -16.6; WT yeast gro inh: 0.2; L major viab: -2.2

What do the screens show for `O=C1/C(=C/c2ccc(O)c(O)c2)SC(=S)N1Nc1ccccc1`?
Arbovirus inh: -18.7; CHOP inh: 27.1; WT yeast gro inh: 7.5; L major viab: 78.4*

How did O=C(/C=C/c1ccc(Cl)cc1Cl)c1nc2ccccc2[nH]1 do in these assays?
Arbovirus inh: 7.4; CHOP inh: 29.2; WT yeast gro inh: 6.3; L major viab: 98.7*

What do the screens show for `CCOC(=O)C1=C(N)OC2=C(C(=O)CC(C)(C)C2)C1c1cccs1` (stereo not drawn)?
Arbovirus inh: -1.9; CHOP inh: -12.7; WT yeast gro inh: -27.5; L major viab: 8.8

What do the screens show for `CCCCCC1CC(CC(=O)NC(=S)Nc2ccccc2Cl)C(=O)O1` (stereo not drawn)?
Arbovirus inh: 5.8; CHOP inh: 17.4; WT yeast gro inh: 61.0*; L major viab: -7.5

What do the screens show for `CCNc1nc(NC(C)C)nc(SCCOC(=O)c2ccccc2)n1`?
Arbovirus inh: 2.6; CHOP inh: 40.5; WT yeast gro inh: 28.6; L major viab: 16.5

How did C/C(NCCN1CCOCC1)=C(\C#N)C(N)=O do in these assays?
Arbovirus inh: 2.3; CHOP inh: 54.4; WT yeast gro inh: 3.4; L major viab: -5.9

Results for CC(=O)OCCNc1nc(-c2ccccc2)nc2ccccc12 ?
Arbovirus inh: -1.1; CHOP inh: 34.0; WT yeast gro inh: 2.0; L major viab: 42.8

Results for Cc1ccc2[nH]c(=O)c(CN(CC3CCCO3)C(=S)Nc3ccccc3)cc2c1 (stereo not drawn) ?
Arbovirus inh: -6.0; CHOP inh: 19.1; WT yeast gro inh: 15.9; L major viab: 54.3*

How did OC(COc1ccc2c(c1)OCO2)CN1CCN(c2ccccc2)CC1 (stereo not drawn) do in these assays?
Arbovirus inh: -14.2; CHOP inh: -11.0; WT yeast gro inh: 6.2; L major viab: -2.0

What do the screens show for `Cc1nn(-c2ccc(F)cc2)c(Cl)c1/C=C1\C(=O)Nc2ccccc21`?
Arbovirus inh: -4.4; CHOP inh: 93.7*; WT yeast gro inh: 50.5; L major viab: 6.5

Results for CCC(=O)c1ccc(OCC(O)CN(CCc2ccccc2)Cc2ccccc2)cc1 (stereo not drawn) ?
Arbovirus inh: -27.7; CHOP inh: 13.1; WT yeast gro inh: -11.1; L major viab: 99.6*

How did Cc1cc(C(=O)NCCc2ccc(Cl)cc2)no1 do in these assays?
Arbovirus inh: 5.4; CHOP inh: 1.7; WT yeast gro inh: -4.8; L major viab: 0.3

Results for OCCNCCCCOc1ccc(OCc2ccccc2)cc1 ?
Arbovirus inh: -3.1; CHOP inh: 9.5; WT yeast gro inh: -0.6; L major viab: 100.0*

How did O=C(C[n+]1ccc(-c2nnc3n2CCC3)cc1)c1ccc(Cl)cc1 do in these assays?
Arbovirus inh: -4.6; CHOP inh: 15.6; WT yeast gro inh: -4.4; L major viab: -6.3

Results for CC(=O)C(N=Nc1ccccc1)(Sc1nnc(-c2ccccc2)n1-c1ccccc1)C(C)=O ?
Arbovirus inh: -21.6; CHOP inh: 16.9; WT yeast gro inh: 78.5*; L major viab: 18.9

Results for CC1CC(C)CN(C(=O)C(C)N(C)CC(=O)Nc2ccccc2Cl)C1 (stereo not drawn) ?
Arbovirus inh: -6.1; CHOP inh: 9.7; WT yeast gro inh: -8.4; L major viab: 21.3

What do the screens show for `CCOc1nc(N=C(N)N)nc2c(C)cccc12`?
Arbovirus inh: -21.1; CHOP inh: 18.7; WT yeast gro inh: -14.0; L major viab: 99.9*

How did CCOC(=O)C1CCCN(c2nc3ccccc3nc2C(C#N)C(=O)NCc2ccccc2)C1 (stereo not drawn) do in these assays?
Arbovirus inh: 15.8; CHOP inh: 74.5*; WT yeast gro inh: 2.2; L major viab: -0.9

How did NNC(=S)Nc1ccc(S(=O)(=O)N2CCCCC2)cc1 do in these assays?
CHOP inh: -3.8
